This is one part of a sample in which hits are shown more often than they occur.
12-LOX inh – inhibitors of human 12S-lipoxygenase ALOX12; P18054; purified 12hLO, xylenol orange hydroperoxide absorbance; Potency, µM (highest dose often 108 µM), inactives show at the highest dose activity change, negative = inhibition, actives largely listed as inhibitors; actives 1.1% (n = 580,000); AID 1671190; note: % is set by controls: 0 for no effect and ±100 for the full control effect
Target sequence (P18054 whole entry, looked up): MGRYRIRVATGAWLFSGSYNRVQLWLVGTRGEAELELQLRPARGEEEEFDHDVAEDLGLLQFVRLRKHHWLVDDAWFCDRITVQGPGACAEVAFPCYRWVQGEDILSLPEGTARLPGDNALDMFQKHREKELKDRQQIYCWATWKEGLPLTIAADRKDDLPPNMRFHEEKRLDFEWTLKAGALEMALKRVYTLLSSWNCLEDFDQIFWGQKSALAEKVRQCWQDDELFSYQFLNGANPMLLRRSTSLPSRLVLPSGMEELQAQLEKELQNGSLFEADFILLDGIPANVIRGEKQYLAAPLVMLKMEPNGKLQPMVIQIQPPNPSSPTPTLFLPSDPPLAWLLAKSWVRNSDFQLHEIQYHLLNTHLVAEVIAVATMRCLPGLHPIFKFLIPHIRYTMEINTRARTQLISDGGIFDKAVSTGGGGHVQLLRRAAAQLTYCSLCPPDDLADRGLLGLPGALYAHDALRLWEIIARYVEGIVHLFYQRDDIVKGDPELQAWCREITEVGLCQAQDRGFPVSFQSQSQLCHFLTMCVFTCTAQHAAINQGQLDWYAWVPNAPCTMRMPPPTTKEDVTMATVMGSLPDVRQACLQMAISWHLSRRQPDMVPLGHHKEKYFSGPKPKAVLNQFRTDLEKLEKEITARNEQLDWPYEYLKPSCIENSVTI
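Hydroperoxide product was detected by ferrous iron/xylenol orange as the 573 to 405 nm absorbance ratio. Arachidonic acid at 40 uM (final) was turned over for 30 min at room temperature by 150 nM human 12hLO, pH 7.0 Hepes buffer, after 15 min compound preincubation.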
Sfp inh – inhibitors of Bacillus subtilis Sfp phosphopantetheinyl transferase | Biochemical Sfp PPTase activity, qHTS | actives 3.5% (n = 310,000) | Potency, µM, inactives show largest response in the series, negative = inhibition, most hits filed as inhibitors | AID 1490 | Q9F4F7;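 note: the enzyme is Sfp with the accession as filed and its product quenches rhodamine fluorescence; 0% = enzyme reaction without inhibitor and -100% = no enzyme wells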
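Step 1, compound plus 15 nM Sfp-PPTase, 15 min, room temperature. Step 2, add rhodamine-CoA (5 uM) and BHQ-2-YbbR (12.5 uM). Step 3, read 525/598 nm fluorescence at 0 and 30 min.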
G9a block – G9a (human) methyltransferase inhibition; Potency, µM (doses to about 102 µM), for inactives: at the top dose activity, negative = inhibition, usual class: inhibitors; G9a H3K9 monomethylation, AlphaScreen, 2 h; AID 504332; Q96KQ7; actives 8.8% (n = 350,000); note: % is set by controls: 0 for no effect and ±100 for the full control effect; nearly all actives have a fitted effect of over 75% in size
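AlphaScreen read-out: biotin-H3K9 peptide (500 nM) methylation by 20 nM enzyme with 20 uM SAM, 2 h at room temperature after 15 min compound preincubation; anti-monomethyl H3K9 antibody plus donor/acceptor beads, 10 min dark.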
GRP78 ERSR act – inducers of ER stress response in human glioma cells; U87-MG GRP78 promoter luciferase reporter, 16 h; Potency, µM, without a hit: at the highest dose activation, usual class: activators; actives 0.02% (n = 420,000); AID 602332; note: series mostly up to about 76 µM; % of control where 0% means no effect; nearly all actives have a fitted effect of over 35% in size
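ERSR induction read as luciferase luminescence (Bright-Glo, 10 min at room temperature) in stably transfected human U87-MG glioma cells exposed to compounds for 16 h, using GRP78 as sensor.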
VDR inhibitor – vitamin D3 receptor (human) inhibition. VDR-SRC2-3 peptide fluorescence polarization, 2 h. Potency, µM, without a hit: max response, negative = inhibition, usual class: inhibitors. actives 0.93% (n = 400,000); note: % is set by controls: 0 for no effect and ±100 for the full control effect
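VDR–SRC2-3 interaction, FP format. Cmpds 23 nl via pintool, brief spin, 2 h ambient incubation.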
An asterisk follows results filed as active; [ ] = another dose, or the depositor's remark. Calls come from the whole dose curve; as a rule, active = well fitted curve in the direction sought with a large enough effect; inconclusive = small, poorly fitted or top-dose-only effect, or another doubt; inactive = no such curve, though single readings can be large; an effect the other way counts as inactive or inconclusive. Potency is the fitted concentration of half-maximal effect.

Screening CCCCCC(=O)NC(NC(=S)Nc1ccc(S(N)(=O)=O)cc1)C(Cl)(Cl)Cl (centres undefined) returned 12-LOX inh inconclusive, Sfp inh 17.8%, G9a block inconclusive, GRP78 ERSR act -3.6% and VDR inhibitor 6.4%.
`COc1cc(/C=N/S(=O)(=O)CCc2ccccc2)cc(OC)c1O` gave 12-LOX inh -18.3%, Sfp inh -0.7%, G9a block 50.1µM*, GRP78 ERSR act -2.1% and VDR inhibitor -2.8%.
Screening O=C(Nc1sc2c(c1C(=O)NCc1ccccc1)CCCC2)c1cc(=O)c2ccccc2o1 returned 12-LOX inh -12.9%, G9a block 11.2µM*, GRP78 ERSR act -5.0% and VDR inhibitor -13.9%.
For CC(C)CN(C(=O)CSc1nc(CN2CCOCC2)nc2ccccc12)C1CCS(=O)(=O)C1 (centres undefined) the results were 12-LOX inh 27.8%.
Screening NC(=O)NNC(=S)NC1CCCCC1 returned 12-LOX inh 5.4%.
`CC(Sc1nnc2c(n1)C1(C)CCC2C1(C)C)C(=O)Nc1ccccc1` (centres undefined) gave 12-LOX inh -5.9%, Sfp inh 3.3%, GRP78 ERSR act -4.5% and VDR inhibitor -5.4%.
For C/C=C/Cn1c(SCCO)nc2c1c(=O)[nH]c(=O)n2C the results were 12-LOX inh -3.0%.
Screening Cc1cc(NC(=O)CSc2nnnn2-c2ccc(C)c(Cl)c2)no1 returned 12-LOX inh 3.9%, Sfp inh -2.4%, G9a block 44.7µM*, GRP78 ERSR act 0.4% and VDR inhibitor 63.2%.
For O=C(CNc1ccccc1Cl)c1ccc(Br)cc1 the results were 12-LOX inh 0.0%, Sfp inh inconclusive, G9a block 79.4µM*, GRP78 ERSR act 3.4% and VDR inhibitor inconclusive.
`CN(C)S(=O)(=O)c1ccc(NC(=O)COC(=O)c2ccccn2)cc1` gave 12-LOX inh -8.3%, Sfp inh 12.1%, G9a block 50.1µM*, GRP78 ERSR act -6.0% and VDR inhibitor 5.6%.
`Cc1ccc(C2CC(c3ccco3)=NN2S(C)(=O)=O)cc1` (centres undefined) gave 12-LOX inh inconclusive, Sfp inh -18.2%, G9a block -9.0%[59 µM], GRP78 ERSR act 0.3% and VDR inhibitor -3.0%.
Screening O=S(=O)(O)c1cc(O)c2c(N=Nc3ccc(Nc4ccccc4)c4c(S(=O)(=O)O)cccc34)cc(S(=O)(=O)O)cc2c1 returned Sfp inh -6.8%, G9a block inconclusive, GRP78 ERSR act -9.9% and VDR inhibitor 39.8µM*.
COc1ccc(-c2cc(C)no2)cc1S(=O)(=O)N1CC(=O)Nc2ccccc21 was read as 12-LOX inh -21.6%, Sfp inh 3.9%, G9a block 50.1µM*, GRP78 ERSR act 11.7% and VDR inhibitor -0.6%.
`O=C(Nc1ccc(N2CCN(c3ccc(O)cc3)CC2)cc1)Oc1ccccc1` gave 12-LOX inh inconclusive, Sfp inh -19.2%, G9a block 0.891µM*, GRP78 ERSR act -0.9% and VDR inhibitor 1.3%.
For COc1cc2cc(CN3CCC[C@H]3CO)c(-c3cccc(Cl)c3)nc2cc1OC the results were 12-LOX inh 0.8%.
For O=C(CCN1C(=O)/C(=C\c2cccc(Br)c2)SC1=S)NCCCN1CCOCC1 the results were 12-LOX inh -21.8%, Sfp inh -4.2%, G9a block 44.7µM*, GRP78 ERSR act 0.8% and VDR inhibitor -12.2%.
`C/C(=C\c1ccccc1)CN(C)CCN(C)C` gave Sfp inh 9.4% and G9a block 56.2µM*.
`O=C(O)C1C2C=CC(O2)C1C(=O)NCCCn1ccnc1` (centres undefined) gave Sfp inh -2.1% and G9a block 50.1µM*.
`Cc1ccccc1NC(=O)C1CCCC1` gave 12-LOX inh -5.9%.
Screening S=C(NCc1ccccc1)N/N=C/c1cccc(OCCOc2ccc(Br)cc2)c1 returned 12-LOX inh -3.3%.
Screening Cc1oc(/N=C/c2ccccc2O)c(C#N)c1C returned 12-LOX inh 25.0%, Sfp inh -27.1%, G9a block -124.1%, GRP78 ERSR act -3.8% and VDR inhibitor -1.9%.
CCn1cc(CN2CCC(N3CC(OCCOC)C34CCCCC4)CC2)cn1 (centres undefined) was read as 12-LOX inh 36.7%.
